The nature of experiment [1]: Cell Viability - NIH 3T3 (AID 541; active = well fitted curve in the direction sought with a large enough effect; an effect the other way counts as inactive or inconclusive;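 note: cells exposed to compound for 40 hours; plate controls were DMSO alone for no effect and tamoxifen positive control for full effect; nearly all actives have a fitted effect of over 25% in size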). Particulars: NIH 3T3 cell viability, qHTS; activity change, negative = cytotoxicity: at 92.2 µM (top of the series). The method, boiled down: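 qHTS format; 40 hr compound exposure, 37 °C; CellTiter-Glo luminescence (cellular ATP) read-out after 20 min at RT. Decrease in ATP = cytotoxicity; AC50 from standard Hill fit.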
On the technique in general: In qHTS, concentration-response curves come from the screen itself.

Experiment [2] addresses Estrogen receptor (Homo sapiens) (UniProt P03372). As to the kind of experiment: qHTS assay for small molecule antagonists of estrogen receptor alpha signaling (AID 588513; active = well fitted curve in the direction sought with a large enough effect in the signal ratio, with a control signal flat, not every such curve was filed as active; the % refers to the signal ratio; note: % is set by controls: 0 for no effect and ±100 for the full control effect). Summed up: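 ER-alpha-UAS-bla GripTite HEK 293 cells in 2% charcoal/dextran-treated FBS medium; compounds titrated (1:2, duplicate), then stimulated with 0.5 nM 17-beta-estradiol for 18 h at 37C. CCF4 beta-lactamase fluorescence; Hill-fit IC50 and efficacy.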

The target of experiment [3] is Glucocorticoid receptor (Homo sapiens) (UniProt P04150). As to the kind of experiment: qHTS assay for small molecule agonists of glucocorticoid receptor signaling (AID 588532; active = well fitted curve in the direction sought with a large enough effect in the signal ratio, with a control signal flat; the % refers to the signal ratio;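 note: 100% = dexamethasone at 0.1 µM and 0% = DMSO only wells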). The settings on record: HeLa MMTV-bla, beta-lactamase ratio, agonist, 18 h; stronger effect = higher value; percent of dexamethasone control, DMSO zero. Summed up: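 MMTV-bla HeLa beta-lactamase reporter cells in 1% charcoal/dextran FBS medium, compounds up to 92 uM for 18 h at 37 C, CCF4 readout; normalized to 0.1 uM dexamethasone (100%), EC50 and efficacy from Hill fits.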

For experiment [4] the target is unchanged. Briefly: qHTS assay for small molecule antagonists of glucocorticoid receptor signaling (AID 588533; active = well fitted inhibition curve with a large enough effect in the signal ratio, with a control signal flat, not every such curve was filed as active; the % refers to the signal ratio;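 note: cells stimulated with 2 nM dexamethasone as agonist; % is set by controls: 0 for no effect and ±100 for the full control effect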). Summed up: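 Antagonist-mode qHTS: compound titrations added to GRE-bla HeLa cells, then dexamethasone 2 nM final; 18 h, 37 C. CCF4 FRET fluorescence normalized to dexamethasone and DMSO; IC50 from Hill fit.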
Experiment [5] deals with Peroxisome proliferator-activated receptor delta (Homo sapiens) (UniProt Q03181). Briefly: qHTS assay for small molecule agonists of peroxisome proliferator-activated receptor delta signaling (AID 588534).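 Note: 0% = DMSO basal wells and 100% = positive control agonist at 10 µM.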 The method, boiled down: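 Titration series tested in agonist mode on beta-lactamase reporter cells; 18 hrs at 37 C after a 5 hr pre-incubation. Readout: CCF4 fluorescence, 2 hrs RT. Hill equation gives EC50 and maximal response.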

Experiment [6] is described as follows: qHTS assay for small molecule antagonists of peroxisome proliferator-activated receptor delta signaling (AID 588535; active = well fitted inhibition curve with a large enough effect in the signal ratio, with a control signal flat, not every such curve was filed as active; the % refers to the signal ratio;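 for max response: cells co-treated with a PPAR-delta agonist as stimulator during compound exposure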). The settings on record: HEK293T PPARd-UAS-bla, beta-lactamase FRET ratio, 18 h; 460 nm channel. The method, boiled down:
(§1)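 Beta-lactamase reporter read-out (405 nm excitation, 460/530 nm emission) after CCF4 loading for 2 hrs at RT. HEK293T PPAR-delta-UAS-bla cells, 2% charcoal/dextran FBS, compounds for 18 hrs at 37 C. Hill fit gave IC50 and efficacy.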

Experiment [7] has as its target Peroxisome proliferator-activated receptor delta (Homo sapiens) (UniProt Q03181). Described as above. The method, boiled down:
as §1

Experiment [8] concerns the target Peroxisome proliferator-activated receptor gamma (Homo sapiens) (UniProt P37231). As to the kind of experiment: qHTS assay for small molecule agonists of peroxisome proliferator-activated receptor gamma signaling (AID 588536; active = well fitted curve in the direction sought with a large enough effect in the signal ratio, with a control signal flat, not every such curve was filed as active; the % refers to the signal ratio;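 note: 0% = DMSO basal wells and 100% = rosiglitazone at 2 µM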). Summed up:
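This is an agonist-mode beta-lactamase reporter assay in HEK293 PPAR-gamma-UAS-bla cells with 1% charcoal/dextran FBS. Compound titrations ran 16 h at 37 C before CCF4 detection. EC50 and efficacy are Hill fits scaled to 2 uM rosiglitazone (100%) and DMSO basal.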

The target is the same in experiment [9]. Briefly: qHTS assay for small molecule antagonists of peroxisome proliferator-activated receptor gamma signaling (AID 588537; active = well fitted inhibition curve with a large enough effect in the signal ratio, with a control signal flat, not every such curve was filed as active; the % refers to the signal ratio;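 note: reporter cells co-stimulated with 50 nM rosiglitazone agonist during compound treatment; % of control where 0% means no effect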). Summed up:
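Read-out: CCF4 fluorescence (ex 405, em 460/530 nm) after 2 h at RT. Cells were HEK293 carrying a UAS-bla reporter and treated 16 h at 37 C with compound plus rosiglitazone (50 nM final). Normalized to rosiglitazone and DMSO.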

The target in experiment [10] is Vitamin D3 receptor (Homo sapiens) (UniProt P11473). Briefly: qHTS assay for small molecule agonists of vitamin D receptor signaling (AID 588543).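 Note: 0% = DMSO basal and 100% = reference agonist control.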 The method, boiled down: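 VDR-UAS-bla HEK293T cells, 2000/well, 2% charcoal-stripped FBS; compound titration 16 h at 37 C; CCF4 beta-lactamase ratio read. Normalized to 50 nM 1-alpha,25-dihydroxyvitamin D3 (100%) and DMSO; Hill fit gives EC50, efficacy.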

Experiment [11] concerns the target Thyroid hormone receptor beta (Homo sapiens) (UniProt P10828). As to the kind of experiment: qHTS assay for small molecule agonists of thyroid hormone receptor beta signaling (AID 588545).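 Note: 0% = DMSO only and 100% = 10 nM T3.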 The method, boiled down: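 Efficacy and EC50 values derive from Hill fits of qHTS titration data, normalized to 10 nM T3 and DMSO-only wells. HEK 293 reporter cells were stimulated for 18 hrs at 37 C, with beta-lactamase activity measured by CCF4 fluorescence.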

The target is the same in experiment [12]. As to the kind of experiment: qHTS assay for small molecule antagonists of thyroid hormone receptor beta signaling (AID 588547; active = well fitted inhibition curve with a large enough effect in the signal ratio, with a control signal flat, not every such curve was filed as active; the % refers to the signal ratio;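 note: cells stimulated with 0.4 nM T3 agonist during compound exposure; % is set by controls: 0 for no effect and ±100 for the full control effect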). The settings on record: TR-UAS-bla HEK293, beta-lactamase ratio, antagonist mode, 18 h. The method, boiled down: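 TR-UAS-bla GripTite HEK293 cells in 2% charcoal/dextran FBS medium; compounds 0.59 nM to 92 uM with T3 at 0.4nM final, 18 h at 37 C. Beta-lactamase read by CCF4 fluorescence (460/530 nm); Hill fits gave IC50 and efficacy.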

Experiment [13] is described as follows: qHTS assay for small molecule activators of the nuclear factor-kappa B (NF-kB) signaling pathway (AID 651749; active = well fitted activation curve with a large enough effect in the signal ratio; the % refers to the signal ratio; note: % of control where 0% means no effect). Particulars: NF-kB-bla ME-180 cells, beta-lactamase FRET ratio, 16 h; stronger effect = higher value. The method, boiled down: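 NF-kB-bla ME-180 cells, 2,000/well; 23 nL compound or DMSO pinned; 16 hr, 37C/5% CO2; beta-lactamase FRET read-out.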
Experiment [14] can be described thus: qHTS assay for small molecule disruptors of the mitochondrial membrane potential - 5 hr assay (AID 651755). Note: % is set by controls: 0 for no effect and ±100 for the full control effect; nearly all actives have a fitted effect of over 40% in size. The method, boiled down: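 Read-out: ratiometric Mito-MPS fluorescence, green monomer (ex 490/em 535) vs red mitochondrial aggregate (ex 540/em 590). HepG2 cells treated 5 hr at 37C before 30 min dye loading.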
Experiment [15] concerns the target Tumor necrosis factor (Homo sapiens) (UniProt P01375). Briefly: qHTS assay to identify small molecules that stimulate Tumor Necrosis Factor-alpha (TNF-alpha) secretion (AID 651757; active = well fitted curve in the direction sought with a large enough effect in the signal ratio; the % refers to the signal ratio; note: 0% is about no effect). Summed up:
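THP-1 cells, 3000/well; compound 17 hrs, 37 C; add cryptate/XL665 anti-TNF-alpha antibody pair; 3 hr RT; TR-FRET (HTRF) read of secreted TNF-alpha. Quantitative HTS format.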

The nature of experiment [16]: qHTS assay to identify small molecules that stimulate interleukin-8 (IL-8) secretion (AID 651758; active = well fitted activation curve with a large enough effect in the signal ratio; the % refers to the signal ratio; note: 0% is about no effect). The method, boiled down:
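Compounds are added to THP-1 cells (2000 per well) and left 16 hrs at 37 C. A labeled anti-IL-8 antibody pair is then added, and IL-8 secretion is measured by time-resolved FRET after 1-3 hrs at room temperature.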

Experiment [17] can be described thus: qHTS assay for environmental chemicals that activate the Aryl hydrocarbon Receptor (AhR) signaling pathway (AID 651777; active = well fitted curve in the direction sought with a large enough effect; an effect the other way counts as inactive or inconclusive; note: % of control where 0% means no effect; nearly all actives have a fitted effect of over 15% in size). The settings on record: 1A2-DRE human hepatoma cells, luciferase, 24 h; activation: stronger effect = higher value. Summed up:
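Following a 24 hr incubation with test chemicals at 37 C and 5% CO2, 1A2-DRE human hepatoma cells received One-Glo reagent; after 30 min at room temperature, luciferase output reflected CYP1A2 induction via AhR.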

Experiment [18] concerns the target Nuclear receptor ROR-gamma (Homo sapiens) (UniProt P51449). Briefly: qHTS assay for small molecule antagonists of the retinoid-related orphan receptor gamma (ROR-gamma) signaling pathway (AID 651802; active = well fitted curve in the direction sought with a large enough effect; an effect the other way counts as inactive or inconclusive;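 note: CHO cells with doxycycline-induced ROR-gamma expression; luciferase reporter luminescence driven by ROR response element; % is set by controls: 0 for no effect and ±100 for the full control effect; nearly all actives have a fitted effect of over 60% in size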). Summed up:
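Luciferase read-out: ONE-Glo luminescence after 30 min at room temperature, following 16hr doxycycline induction at 37C, 5% CO2 of CHO cells with TET-inducible ROR and RORE-LUC reporter; decreased luminescence = reduced reporter activity.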

Experiment [19] can be described thus: qHTS assay for small molecule agonists of the antioxidant response element (ARE) signaling pathway measured by Nrf2-dependant transcriptional activity (AID 720636; active = well fitted curve in the direction sought with a large enough effect in the repeat runs; an effect the other way counts as inactive or inconclusive;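 note: HepG2 cells with an ARE-driven luciferase reporter; % of control where 0% means no effect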). Summed up: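 ONE-Glo luminescence, read 30 min after reagent addition at room temperature, reflected ARE reporter activity in HepG2 cells that had been incubated with compound for 16 hr at 37 C in 1% dialyzed FBS.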

Experiment [20] deals with Bile acid receptor (Homo sapiens) (UniProt Q96RI1). As to the kind of experiment: qHTS assay for small molecule agonists of farnesoid X receptor signaling (AID 588527).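 Note: 0% = vehicle basal and 100% = reference agonist.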 Particulars: HEK293T FXR-UAS-bla, beta-lactamase ratio, 16 h; stronger effect = higher value. Summed up: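 Agonist-mode beta-lactamase reporter in GeneBLAzer FXR-UAS-bla HEK293T cells, titration up to 92 uM, 16 h exposure at 37 C, CCF4 fluorescence. Response scaled to DMSO (0%) and 100 uM chenodeoxycholic acid (100%), then Hill-fitted for EC50 and efficacy.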

Values joined by “and” are separate entries in the source; they are usually repeats but may differ in a detail not shown here. Identical values can stand only once. Records with an inconclusive call do not appear. Active and inactive are the calls of the source. Unless noted, calls come from the whole dose curve.

Results on eight compounds are retold here after PubChem BioAssay (NCATS).

Glucocorticoid receptor (Homo sapiens), sequence (P04150 whole entry, looked up): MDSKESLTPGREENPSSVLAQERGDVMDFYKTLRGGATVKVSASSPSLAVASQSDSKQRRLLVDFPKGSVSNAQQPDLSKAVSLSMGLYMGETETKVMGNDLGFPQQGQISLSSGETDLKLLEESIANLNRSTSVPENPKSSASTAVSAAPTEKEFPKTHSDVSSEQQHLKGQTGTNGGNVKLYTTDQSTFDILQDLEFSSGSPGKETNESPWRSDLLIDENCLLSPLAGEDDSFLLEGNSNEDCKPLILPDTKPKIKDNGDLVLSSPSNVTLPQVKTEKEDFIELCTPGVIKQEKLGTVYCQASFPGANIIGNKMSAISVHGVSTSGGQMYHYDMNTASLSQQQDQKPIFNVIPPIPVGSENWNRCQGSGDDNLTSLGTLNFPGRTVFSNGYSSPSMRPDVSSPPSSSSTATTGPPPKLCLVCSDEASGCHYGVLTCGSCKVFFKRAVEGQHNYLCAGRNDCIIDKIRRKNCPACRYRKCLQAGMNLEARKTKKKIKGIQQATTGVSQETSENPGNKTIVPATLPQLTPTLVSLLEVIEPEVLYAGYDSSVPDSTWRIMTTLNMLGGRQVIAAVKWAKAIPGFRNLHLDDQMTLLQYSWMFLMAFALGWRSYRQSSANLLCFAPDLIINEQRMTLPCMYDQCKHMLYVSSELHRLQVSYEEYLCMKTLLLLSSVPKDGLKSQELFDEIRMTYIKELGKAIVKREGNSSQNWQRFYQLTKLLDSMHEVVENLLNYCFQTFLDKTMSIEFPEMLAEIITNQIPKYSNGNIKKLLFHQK
Peroxisome proliferator-activated receptor gamma (Homo sapiens), sequence (P37231 whole entry, looked up): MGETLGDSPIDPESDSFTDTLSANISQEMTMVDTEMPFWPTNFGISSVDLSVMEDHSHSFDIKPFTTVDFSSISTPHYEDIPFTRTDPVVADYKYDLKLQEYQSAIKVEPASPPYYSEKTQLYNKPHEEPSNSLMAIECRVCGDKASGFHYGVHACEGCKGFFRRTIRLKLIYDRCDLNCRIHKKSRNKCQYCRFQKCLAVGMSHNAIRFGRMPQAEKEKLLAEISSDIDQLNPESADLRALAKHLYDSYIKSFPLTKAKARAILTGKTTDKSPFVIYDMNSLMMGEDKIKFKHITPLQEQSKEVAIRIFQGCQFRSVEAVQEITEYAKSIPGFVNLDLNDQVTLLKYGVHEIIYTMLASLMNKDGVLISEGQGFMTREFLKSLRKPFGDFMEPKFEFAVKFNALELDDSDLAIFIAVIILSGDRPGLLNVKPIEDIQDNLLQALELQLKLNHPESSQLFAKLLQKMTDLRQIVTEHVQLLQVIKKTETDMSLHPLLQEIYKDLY
Bile acid receptor (Homo sapiens), sequence (Q96RI1 whole entry, looked up): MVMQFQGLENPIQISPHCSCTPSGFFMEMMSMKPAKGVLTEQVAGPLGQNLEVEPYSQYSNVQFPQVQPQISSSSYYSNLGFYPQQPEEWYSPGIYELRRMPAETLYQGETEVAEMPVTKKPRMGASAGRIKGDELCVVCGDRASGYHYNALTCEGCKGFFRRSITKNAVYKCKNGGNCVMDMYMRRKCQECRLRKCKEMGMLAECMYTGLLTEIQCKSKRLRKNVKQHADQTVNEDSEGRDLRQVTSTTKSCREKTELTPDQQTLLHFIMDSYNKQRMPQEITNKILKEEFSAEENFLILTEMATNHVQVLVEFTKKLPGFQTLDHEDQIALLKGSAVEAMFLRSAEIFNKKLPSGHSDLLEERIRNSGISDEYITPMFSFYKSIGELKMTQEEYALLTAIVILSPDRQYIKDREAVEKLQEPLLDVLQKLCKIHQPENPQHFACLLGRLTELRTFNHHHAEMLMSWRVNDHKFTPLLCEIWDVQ
Vitamin D3 receptor (Homo sapiens), sequence (P11473 whole entry, looked up): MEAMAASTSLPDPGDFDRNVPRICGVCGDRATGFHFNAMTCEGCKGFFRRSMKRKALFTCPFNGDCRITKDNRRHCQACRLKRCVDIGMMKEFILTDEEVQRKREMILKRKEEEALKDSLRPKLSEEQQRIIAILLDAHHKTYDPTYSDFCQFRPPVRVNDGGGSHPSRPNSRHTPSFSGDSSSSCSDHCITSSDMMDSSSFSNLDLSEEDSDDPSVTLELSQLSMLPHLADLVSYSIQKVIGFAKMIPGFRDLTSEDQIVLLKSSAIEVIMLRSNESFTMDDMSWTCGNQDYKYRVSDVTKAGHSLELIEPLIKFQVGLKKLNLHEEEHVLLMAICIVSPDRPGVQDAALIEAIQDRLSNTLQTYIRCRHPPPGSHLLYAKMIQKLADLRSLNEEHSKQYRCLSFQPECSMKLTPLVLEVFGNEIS
Peroxisome proliferator-activated receptor delta (Homo sapiens), sequence (Q03181 whole entry, looked up): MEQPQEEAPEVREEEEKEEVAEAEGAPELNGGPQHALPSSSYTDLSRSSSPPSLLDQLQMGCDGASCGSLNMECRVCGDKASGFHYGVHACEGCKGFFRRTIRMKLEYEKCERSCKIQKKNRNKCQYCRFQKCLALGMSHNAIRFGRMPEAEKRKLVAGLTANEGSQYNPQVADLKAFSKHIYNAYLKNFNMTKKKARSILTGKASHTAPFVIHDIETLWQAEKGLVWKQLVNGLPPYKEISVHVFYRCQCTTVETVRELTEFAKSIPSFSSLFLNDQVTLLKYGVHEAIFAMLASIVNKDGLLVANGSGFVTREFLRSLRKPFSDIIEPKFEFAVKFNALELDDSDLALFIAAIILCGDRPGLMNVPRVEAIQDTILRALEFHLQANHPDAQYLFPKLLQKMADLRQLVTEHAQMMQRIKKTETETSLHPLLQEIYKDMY
Nuclear receptor ROR-gamma (Homo sapiens), sequence (P51449 whole entry, looked up): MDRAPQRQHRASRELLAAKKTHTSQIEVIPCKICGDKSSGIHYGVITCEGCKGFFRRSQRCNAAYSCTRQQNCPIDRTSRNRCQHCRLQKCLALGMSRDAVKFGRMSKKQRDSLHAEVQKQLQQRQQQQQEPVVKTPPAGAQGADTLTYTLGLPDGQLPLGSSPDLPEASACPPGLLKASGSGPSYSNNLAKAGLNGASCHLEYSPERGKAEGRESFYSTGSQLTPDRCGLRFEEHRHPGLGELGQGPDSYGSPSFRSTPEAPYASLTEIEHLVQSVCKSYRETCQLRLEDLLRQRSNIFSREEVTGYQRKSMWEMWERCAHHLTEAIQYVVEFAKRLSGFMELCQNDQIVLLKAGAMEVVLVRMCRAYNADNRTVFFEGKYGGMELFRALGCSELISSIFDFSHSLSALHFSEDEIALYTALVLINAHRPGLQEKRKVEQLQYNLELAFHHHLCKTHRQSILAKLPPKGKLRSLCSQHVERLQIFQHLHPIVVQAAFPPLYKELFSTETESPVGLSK
Estrogen receptor (Homo sapiens), sequence (P03372 whole entry, looked up): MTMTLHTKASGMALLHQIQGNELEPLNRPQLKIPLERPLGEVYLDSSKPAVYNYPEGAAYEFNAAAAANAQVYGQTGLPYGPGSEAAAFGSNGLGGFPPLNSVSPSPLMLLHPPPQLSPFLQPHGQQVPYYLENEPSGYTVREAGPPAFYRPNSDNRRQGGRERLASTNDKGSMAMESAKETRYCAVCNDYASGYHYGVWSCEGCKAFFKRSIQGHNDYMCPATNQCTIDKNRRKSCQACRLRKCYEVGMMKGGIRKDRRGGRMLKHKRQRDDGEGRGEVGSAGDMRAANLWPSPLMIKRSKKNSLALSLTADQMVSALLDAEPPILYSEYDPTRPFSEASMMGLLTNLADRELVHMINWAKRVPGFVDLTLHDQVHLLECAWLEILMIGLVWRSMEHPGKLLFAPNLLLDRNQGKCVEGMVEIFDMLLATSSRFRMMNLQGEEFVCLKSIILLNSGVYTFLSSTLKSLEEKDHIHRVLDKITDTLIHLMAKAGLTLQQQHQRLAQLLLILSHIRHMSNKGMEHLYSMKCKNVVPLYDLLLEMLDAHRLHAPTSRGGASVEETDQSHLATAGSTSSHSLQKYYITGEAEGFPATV
Tumor necrosis factor (Homo sapiens), sequence (P01375 whole entry, looked up): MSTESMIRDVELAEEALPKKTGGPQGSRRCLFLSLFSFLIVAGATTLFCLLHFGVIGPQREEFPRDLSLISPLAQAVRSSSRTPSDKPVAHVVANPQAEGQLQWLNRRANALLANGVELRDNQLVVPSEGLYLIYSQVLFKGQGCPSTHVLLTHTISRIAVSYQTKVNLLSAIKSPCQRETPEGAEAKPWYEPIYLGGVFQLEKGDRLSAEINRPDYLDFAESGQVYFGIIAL
Thyroid hormone receptor beta (Homo sapiens), sequence (P10828 whole entry, looked up): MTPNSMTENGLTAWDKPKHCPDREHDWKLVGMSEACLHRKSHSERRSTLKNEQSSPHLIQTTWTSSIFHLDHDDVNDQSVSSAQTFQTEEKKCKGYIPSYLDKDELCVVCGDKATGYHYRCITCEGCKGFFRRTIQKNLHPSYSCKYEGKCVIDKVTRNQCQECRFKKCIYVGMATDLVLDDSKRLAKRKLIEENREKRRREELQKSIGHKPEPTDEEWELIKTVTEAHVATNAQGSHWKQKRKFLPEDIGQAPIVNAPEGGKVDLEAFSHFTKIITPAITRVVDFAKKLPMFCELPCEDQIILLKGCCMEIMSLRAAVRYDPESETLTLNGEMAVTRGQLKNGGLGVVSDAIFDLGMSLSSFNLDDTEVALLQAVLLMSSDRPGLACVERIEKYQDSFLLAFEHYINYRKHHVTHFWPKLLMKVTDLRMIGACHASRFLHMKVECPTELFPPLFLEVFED

Take `OCC(Cl)CCl` (centres undefined): the Potency entry in experiment [1], in experiment [2], in experiment [9], in [11], in [14] and in experiment [16] was “inactive” in each case. Moreover, the Potency entry in experiment [18] and in experiment [19] was “inactive” each time. For the same compound, the figures for the activation in experiment [3], in experiment [13] and in experiment [17] were 11.4% (inactive), 0.192% (inactive) and 1.02% (inactive), respectively. Also, the outcome in experiment [4], in experiment [5], in experiment [7], in [8], in experiment [10] and in experiment [15] was inactive. Moreover, the max response in experiment [6] was -16%. Also, the activity change % (negative = inhibition) in [12] was -13.6% (inactive).
Turning to `Nc1c(Cl)cc([N+](=O)[O-])cc1Cl`, the Potency entry in experiment [2], in experiment [9], in [11] and in experiment [19] was “inactive” in each case. In addition, the activation in experiment [20] was -3.3% (inactive) and 0.0652% (inactive); in [3], -0.898% (inactive); in experiment [13], 0.598% (inactive) and -4.6% (inactive); in experiment [17], -0.0582% (inactive) and 1.9% (inactive). Besides, the call in experiment [4], in [5], in experiment [7] and in [10] was inactive. Also, the max response in experiment [6] is 8.87% and 11.4%. Further, in experiment [12], the activity change % (negative = inhibition) is 16.2% (inactive) and 3.97% (inactive).
In the case of `C=CCc1cc(OC)c2c(c1)OCO2`, the figures for the activation in experiment [3], in experiment [13] and in experiment [17] were -4.93% (inactive), -0.352% (inactive) and 0.0584% (inactive), respectively. For the same compound, the result in experiment [4], in experiment [5], in experiment [8], in experiment [10] and in experiment [15] was inactive. The Potency result in experiment [11], in [14], in experiment [18] and in experiment [19] was “inactive” in each case.
Regarding `CCCCNC(=O)n1c(NC(=O)OC)nc2ccccc21`, the Potency result in experiment [2], in experiment [11], in experiment [14] and in experiment [18] was “inactive” throughout. Besides, the activation was -3.82% (inactive) and -0.311% (inactive) in experiment [20]; -10.9% (inactive) in experiment [3]; -0.565% (inactive) and 0.0154% (inactive) in [13]; 8.93% (inactive) and 9.96% (inactive) in [17]. Also, the compound was called inactive in experiment [8], in experiment [10] and in experiment [15]. In addition, in experiment [12], the activity change % (negative = inhibition) is -13.8% (inactive) and -24% (inactive).
`Clc1cccc(Cl)c1`: the values for the activation in experiment [3], in experiment [13] and in [17] were -3.34% (inactive), -1.17% (inactive) and -1.27% (inactive), respectively. The result in experiment [5], in experiment [8], in experiment [10] and in [15] was inactive. In addition, the max response in [6] worked out at 20.6%. Besides, the Potency entry in experiment [11], in experiment [16], in experiment [18] and in [19] was “inactive” each time.
Take `CCCCCOC(=O)c1ccccc1C(=O)OCCCCC`: the Potency entry in experiment [1], in experiment [2], in [9], in experiment [11], in experiment [14] and in experiment [16] was “inactive” each time. In addition, in experiment [18], the Potency result was “inactive”. For the same compound, the activation in experiment [3] is 5.29% (inactive) and -3.67% (inactive); in experiment [13], 1.01% (inactive) and -1.21% (inactive); in [17] it was 0.174% (inactive) and 4.48% (inactive). The compound was classed as inactive in [4], in experiment [8], in experiment [10] and in experiment [15]. In addition, the activity change % (negative = inhibition) in experiment [12] is 15.4% (inactive) and 2.77% (inactive).
`C/C=C/C=O`: the activation in experiment [3] was 3.01% (inactive); in experiment [13], 0.438% (inactive). For the same compound, the compound was called inactive in experiment [8], in experiment [10] and in experiment [15]. Moreover, the Potency result in experiment [9], in experiment [18] and in experiment [19] was “inactive” throughout. Moreover, the activity change % (negative = inhibition) in [12] was -1.85% (inactive).
On to `O=C(Cc1ccccc1)OCc1ccccc1`, for which the Potency result in [1], in experiment [2], in experiment [11], in [14], in [16] and in [18] was “inactive” in each case. Also, in experiment [19], the Potency result was “inactive”. The activation in [20] was -3.22% (inactive); in [3] it was 0.186% (inactive). Besides, the compound was called inactive in [5], in [7], in experiment [8], in [10] and in [15]. Moreover, in experiment [6], the max response amounted to 18.5%. In addition, the activity change % (negative = inhibition) in experiment [12] is 0.158% (inactive).
